Among the test systems are HCT-15 colon; HT29 colon; SNB-75 CNS; SNB-19 CNS; U251 CNS; PC-3 prostate; SK-MEL-5 melanoma; UACC-62 melanoma; LOX IMVI melanoma; SK-MEL-28 melanoma; SK-MEL-2 melanoma; SN12C renal; UO-31 renal; TK-10 renal; ACHN renal; CAKI-1 renal; A498 renal; CCRF-CEM leukemia; MOLT-4 leukemia.
Test in all cases: NCI-60 one-dose screen, 48 h (100 = growth as untreated, 0 = no growth, -100 = all killed)
Conditions in all cases: 10 µM unless noted

Structures are written as SMILES. About 83,000 compounds went through this panel and 20% of them were active in at least one assay; those are over-represented in the sample as a whole.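 96-well plates, one dose, 48 hours. Percent growth reported; active if below 10.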 A number with no mark means an inactive call. Activity calls are given as the source filed them.

In the case of `CCNCc1ccncc1`, the growth with HCT-15 colon was 104%; in the assay on HT29 colon, 102%; in the assay on SNB-75 CNS, 92.5%; in the assay on SNB-19 CNS, 106%; in the assay on U251 CNS, 94.9%; in the assay on PC-3 prostate, 85.2%. Besides, the growth in the assay with SK-MEL-5 melanoma is 102%; in the assay with UACC-62 melanoma it was 109%; with LOX IMVI melanoma, 93.6%; in the assay with SK-MEL-28 melanoma, 119%; with SK-MEL-2 melanoma it was 106%; with SN12C renal, 108%. For the same compound, the growth was 89.8% in the assay with UO-31 renal; 99.5% in the assay with TK-10 renal; 108% in the assay with ACHN renal; 94% in the assay on CAKI-1 renal; 97.8% with A498 renal; 95% in the assay with CCRF-CEM leukemia. Also, in the assay on MOLT-4 leukemia, the growth is 92%.

For `CC(=O)Nc1nc(C(=O)N2N=C(C)/C(=C/c3ccccc3)C2=O)cs1`, the growth with HCT-15 colon is 105%; in the assay with HT29 colon it was 97.5%; in the assay with SNB-75 CNS it was 95.5%; in the assay with SNB-19 CNS, 103%; in the assay on U251 CNS it was 104%; in the assay with PC-3 prostate it was 97.7%. The growth in the assay with SK-MEL-5 melanoma was 108%; with UACC-62 melanoma it was 114%; with LOX IMVI melanoma it was 98.7%; in the assay on SK-MEL-28 melanoma it was 121%; in the assay with SK-MEL-2 melanoma, 94.6%; with SN12C renal, 109%. Moreover, the growth with UO-31 renal is 80.9%; in the assay on TK-10 renal it was 107%; with ACHN renal, 99.9%; in the assay on CAKI-1 renal it was 98.9%; with A498 renal, 120%; with CCRF-CEM leukemia, 98.7%. The growth in the assay with MOLT-4 leukemia was 95.8%.

Take `Cc1cccc(NC(=O)c2sc3nc4c(cc3c2N)CCC4)c1C`: the growth is 20.1% in the assay on HCT-15 colon; 1.41% (active) in the assay on HT29 colon; 13.9% in the assay with SNB-75 CNS; 38% in the assay on SNB-19 CNS; 16.6% in the assay on U251 CNS; 11.2% in the assay on PC-3 prostate. In addition, the growth in the assay on SK-MEL-5 melanoma was 24.4%; with UACC-62 melanoma it was 28.7%; in the assay on LOX IMVI melanoma, 24.5%; in the assay with SK-MEL-28 melanoma, 57.8%; with SK-MEL-2 melanoma, 26.3%; with SN12C renal, 41.2%. For the same compound, the growth with UO-31 renal was 43.4%; in the assay on TK-10 renal it was 35%; in the assay on ACHN renal, 48.4%; in the assay on CAKI-1 renal, 30.5%; in the assay with A498 renal it was 8.64% (active); in the assay on CCRF-CEM leukemia, 10.7%. Moreover, the growth in the assay on MOLT-4 leukemia was 22.6%.

`Cc1cc(Nc2nc(-c3ccc(F)cc3)nc3ccccc23)n[nH]1`: the growth in the assay on HCT-15 colon is 33.9%; in the assay on HT29 colon, 22.5%; with SNB-75 CNS, -21% (active); with SNB-19 CNS it was 80.2%; with U251 CNS, 88.4%; with PC-3 prostate, 56.5%. The growth is 73.7% with SK-MEL-5 melanoma; 40.8% in the assay on UACC-62 melanoma; 32.6% with LOX IMVI melanoma; 56.3% in the assay on SK-MEL-28 melanoma; 27.7% in the assay with SK-MEL-2 melanoma; 61.6% in the assay with SN12C renal. In addition, the growth with UO-31 renal is 32%; in the assay with TK-10 renal it was 32.6%; with ACHN renal, 39.4%; with CAKI-1 renal it was -7.57% (active); with A498 renal, 1.89% (active); with CCRF-CEM leukemia, 44.5%. Moreover, the growth in the assay on MOLT-4 leukemia was 64.1%.

As to `CCCCCCCN(CCCCCCC)C(=N)c1ccc(OC)c2ccccc12`, the growth in the assay with HCT-15 colon was -81.4% (active); in the assay with HT29 colon, -78.8% (active); with SNB-75 CNS, -98.2% (active); in the assay with SNB-19 CNS, -80.7% (active); in the assay with U251 CNS, -90.5% (active); with PC-3 prostate, -92.3% (active). Moreover, the growth in the assay on SK-MEL-5 melanoma was -93.2% (active); with UACC-62 melanoma it was -76.5% (active); in the assay with LOX IMVI melanoma, -98.7% (active); in the assay with SK-MEL-28 melanoma, -82.9% (active); in the assay with SK-MEL-2 melanoma, -82.5% (active); in the assay with SN12C renal it was -75.4% (active). Also, the growth in the assay on UO-31 renal is -86.6% (active); with TK-10 renal it was -89.4% (active); with ACHN renal, -91.9% (active); in the assay with CAKI-1 renal, -12.2% (active); in the assay with A498 renal, -52.9% (active); in the assay on CCRF-CEM leukemia, -43.5% (active). For the same compound, the growth in the assay with MOLT-4 leukemia is -50.4% (active).

Consider `O=C(Cc1c(F)cccc1Cl)Nc1ccc(S(=O)(=O)Nc2ncccn2)cc1`, for which the growth in the assay with HCT-15 colon is 104%; with HT29 colon, 120%; in the assay with SNB-75 CNS, 110%; in the assay on SNB-19 CNS, 96%; in the assay on U251 CNS, 105%; in the assay on PC-3 prostate, 100%. Moreover, the growth in the assay on SK-MEL-5 melanoma was 100%; in the assay on UACC-62 melanoma, 107%; in the assay on LOX IMVI melanoma, 92.9%; with SK-MEL-28 melanoma, 122%; with SK-MEL-2 melanoma, 73.1%; with SN12C renal it was 96%. The growth in the assay on UO-31 renal is 42.7%; in the assay on TK-10 renal, 112%; in the assay on ACHN renal, 100%; with CAKI-1 renal, 91%; in the assay with A498 renal, 98.4%; with CCRF-CEM leukemia it was 61.6%. Moreover, the growth with MOLT-4 leukemia was 103%.

In the case of `COC1=CC(c2ccc[nH]2)=N/C1=C\c1[nH]c(C)c(CCCn2cc(CCCCCCCCC[C@@H]3Cc4cc(O)ccc4C4CC[C@]5(C)[C@@H](O)CC[C@H]5C43)nn2)c1C` (some centres not stated), the growth with HCT-15 colon was 35%; with HT29 colon it was 23.6%; with SNB-75 CNS, 88.8%; in the assay with SNB-19 CNS, 77.7%; in the assay on U251 CNS it was 44.1%; in the assay with PC-3 prostate it was 45%. The growth is 35.5% with SK-MEL-5 melanoma; 12.9% with UACC-62 melanoma; 13.4% in the assay with LOX IMVI melanoma; 75.9% with SK-MEL-28 melanoma; 69.7% in the assay with SK-MEL-2 melanoma; 62.4% with SN12C renal. Also, the growth with UO-31 renal was 49.8%; in the assay with TK-10 renal it was 109%; in the assay on ACHN renal, 40.8%; in the assay with CAKI-1 renal, 71%; in the assay with A498 renal it was 62.1%; with CCRF-CEM leukemia, 28.1%. Also, in the assay on MOLT-4 leukemia, the growth was 67.1%.

`COC(=O)C(CC(=O)c1ccc(-c2ccccc2)cc1)c1ccccc1` (configuration not stated): the growth is 31.3% with HCT-15 colon; 6.34% (active) in the assay with HT29 colon; 72.5% with SNB-75 CNS; 75.5% with SNB-19 CNS; 71.1% in the assay with U251 CNS; 64.4% in the assay with PC-3 prostate. Moreover, the growth with SK-MEL-5 melanoma was 45.5%; in the assay on UACC-62 melanoma, 51.3%; with LOX IMVI melanoma, 44.9%; in the assay on SK-MEL-28 melanoma it was 70.9%; with SK-MEL-2 melanoma it was 69.4%; in the assay with SN12C renal, 64.2%. The growth was 53.8% in the assay with UO-31 renal; 68% in the assay on TK-10 renal; 41.3% in the assay with ACHN renal; 44.3% with CAKI-1 renal; 41.7% with A498 renal; 49.4% in the assay on CCRF-CEM leukemia. For the same compound, the growth in the assay with MOLT-4 leukemia is 47.3%.
